From PubChem
The list is not random: actives were taken first. Their share in the collection is about 11%.
PLK1 PBD block = PLK1 (human) polo-box domain binding inhibition; Plk1 PBD binding of FITC phosphopeptide, fluorescence polarization; Potency, µM, inactives show max response, negative = inhibition, actives largely listed as inhibitors; actives 2.8% (n = 360,000); also: series mostly up to about 57 µM; % is scaled to controls: 0 for no effect and ±100 for the full control effect; nearly all actives have a fitted effect of over 65% in size
JMJD2A Tudor = JMJD2A Tudor domain (human) inhibition | AlphaScreen JMJD2A-Tudor / H3K4me3 peptide binding | Potency, µM (highest dose often 114 µM), without a hit: at the top dose activity change, negative = inhibition, usual class: inhibitors | O75164 | actives 4.4% (n = 390,000); also: % is scaled to controls: 0 for no effect and ±100 for the full control effect; nearly all actives have a fitted effect of over 50% in size
G9a block = inhibitors of human histone lysine methyltransferase G9a | Q96KQ7 | G9a H3K9 monomethylation, AlphaScreen, 2 h | Potency, µM (top dose mostly 102 µM), for the others: at the highest dose activity, negative = inhibition, most hits filed as inhibitors | actives 8.8% (n = 350,000) | AID 504332; also: % is scaled to controls: 0 for no effect and ±100 for the full control effect; nearly all actives have a fitted effect of over 75% in size
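Methyltransferase reactions run at room temperature for 2 h (20 nM enzyme, 500 nM biotin-H3K9 peptide, 20 uM SAM) after a 15 min compound preincubation; product detected by AlphaScreen beads and anti-H3K9me1 antibody.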
HP1b binding inh = blocks HP1-beta chromodomain binding to methylated histone tails | P83916 | AlphaScreen HP1-beta / biotin-H3K9me3 peptide binding | Potency, µM (series often up to 114 µM), for the others: at the highest dose activity change, negative = inhibition, most hits filed as inhibitors | actives 0.56% (n = 390,000); also: nearly all actives have a fitted effect of over 70% in size
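HP1-beta protein (50 nM final) preincubated 30 min at room temperature with biotinylated H3(1-18)K9me3 peptide (50 nM) in PBS pH 7.4, 0.01% Tween-20, then compound added for 30 min. AlphaScreen streptavidin donor/nickel chelate acceptor beads (10 ug/mL final), 30 min dark, luminescence read.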
VDR inhibitor = inhibitors of human vitamin D receptor. Potency, µM, inactives show max response, negative = inhibition, actives largely listed as inhibitors. VDR-SRC2-3 peptide fluorescence polarization, 2 h. actives 0.93% (n = 400,000). P11473; also: % is scaled to controls: 0 for no effect and ±100 for the full control effect
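The screen uses fluorescence polarization to detect compounds that interfere with recruitment of the SRC2-3 coactivator peptide to VDR; plates are read after 2 h at room temperature.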
BAZ2B block = BAZ2B (human) inhibition | AlphaScreen BAZ2B-H3K14Ac peptide displacement | Q9UIF8 | Potency, µM (highest dose often 114 µM), inactives show at the top dose activity change, negative = inhibition, actives largely listed as inhibitors | actives 4.4% (n = 360,000); also: % is scaled to controls: 0 for no effect and ±100 for the full control effect; nearly all actives have a fitted effect of over 60% in size
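BAZ2B (50 nM) with biotin-H3(5-23)K14Ac peptide (50 nM) in PBS pH 7.4, 0.01% Tween-20, preformed 30 min, then compound 30 min at room temperature; top concentration 110uM. AlphaScreen streptavidin donor/nickel chelate acceptor beads (10 ug/mL final), 20 min dark, signal read.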
* marks the source's active call; other numbers are inactive results; u = inconclusive; x = no result shown; [ ] = another dose, or the depositor's remark. Calls follow the shape of the dose curve; as a rule, active = well fitted curve in the direction sought with a large enough effect; inconclusive = small, poorly fitted or top-dose-only effect, or another doubt; inactive = no such curve, though single readings can be large; an effect the other way counts as inactive or inconclusive. Potency is read from the fitted curve at half-maximal effect.

SMILES	PLK1 PBD block	JMJD2A Tudor	G9a block	HP1b binding inh	VDR inhibitor	BAZ2B block
CC(C)(C)C1CCc2onc(C(=O)Nc3sc4c(c3C#N)CCCC4)c2C1 (stereo unspecified)	x	-26%	2.8µM*	-18%	u	-18%
CCCCN1CC(=O)N2[C@H]3c4cc(OC)ccc4OC[C@@H]3[C@H](C(=O)OCC)[C@]2(C)C1=O	4%	-7%	11%[0.501 µM]	37%	-21%	1%
Cc1[nH]n(-c2ccccc2)c(=O)c1C=Nc1ccc(S(N)(=O)=O)cc1	-1%	-16%	u	-15%	2%	-22%
CC(C)C(CCNCc1ccccn1)c1ccc(Cl)cc1 (stereo unspecified)	u	20µM*	u	11%	u	50µM*
COc1ccc(CCC(=O)Nc2cccc(Cl)c2)cc1	-4%	1%	18%[59 µM]	43%	-2%	15%
CCOc1ccc(C=C2SC(=O)N(CCN)C2=O)cc1	x	x	x	x	4%	x
Cc1ccc(-c2n[nH]c(=S)n2/N=C/c2ccc(C)o2)cc1	-12%	25µM*	0.89µM*	3%	-15%	u
Cc1ccc2[nH]c(=O)c(CN(CCO)Cc3nnnn3Cc3ccccc3)cc2c1	x	u	x	5%[57 µM]	-18%	x
N#C/C(=C/c1ccc(N2CCCCC2)o1)c1cccc(F)c1	-9%	45µM*	2.5µM*	u	40µM*	40µM*
CN(C)c1ccc(/C=C(\NC(=O)c2ccccc2)C(=O)NCCCn2ccnc2)cc1	-10%	50µM*	50µM*	-26%	13%	28µM*
COc1ccc(-c2nc3cnc(Oc4cccc(Cl)c4)nc3n(CCC#N)c2=O)cc1	x	x	2%[0.501 µM]	x	2%	x
CCCN(CC1CC1)C(=O)COC(=O)c1oc2c(F)cccc2c1C	-14%	16%	5%[12.7 µM]	56%	1%	18%
COc1ccc(OC)c(CCNC(=O)c2cc3cccc4c3n2CC(C)S4)c1 (stereo unspecified)	x	-32%	u	25%	12%	-38%
COCCNC(=O)C(=O)NNC(=O)COc1ccc(OC)cc1	u	-7%	25µM*	55%	-1%	-38%
Cc1cc[n+](-c2nc3ccccc3nc2C(=C=[N-])C#N)cc1	-9%	-12%	50µM*	20%	0%	-6%
CCCOc1ccc(C(F)(F)F)cc1NC(=O)C1CC(=O)N(Cc2ccco2)C1 (stereo unspecified)	3%	4%	-11%[2.33 µM]	30%	-19%	-32%
O/N=C/c1ccc2ccccc2n1	-8%	-8%	x	-1%	-10%	-7%
CCCC[n+]1ccn(C2=C([O-])c3ccccc3C(=O)/C2=N\S(=O)(=O)c2ccc(Br)cc2)c1	-5%	-12%	45µM*	18%	9%	89µM*
CCCOc1ccc(Cl)cc1CN1CCOCC1	1%	u	-17%[59 µM]	33%	-5%	2%
O=[N+]([O-])c1ccc(Cl)c(CN2CCN(c3ncc(Cc4ccccc4)cn3)CC2)c1	-5%	x	x	x	x	x
COc1ccc(SCC(CC(C)C)N2CCN(C)CCC2=O)cc1 (stereo unspecified)	x	-20%	x	8%	3%	x
S=c1[nH]nc(-c2ccc3ccccc3n2)n1-c1ccc(Cl)cc1	-19%	u	u	13%	-5%	4%
CCc1ccccc1OCCCN1CCCC1	1%	-89%	50µM*	-15%	16%	u
COc1cc(OC)c(NC(=O)C(NS(=O)(=O)c2cccc3nsnc23)c2ccccc2)cc1Cl (stereo unspecified)	x	u	u	10%	-2%	x
Fc1ccc(-c2nn3c(C4COc5ccccc5O4)nnc3s2)cc1 (stereo unspecified)	21µM*	u	3.2µM*	u	u	0%
SMILES	PLK1 PBD block	JMJD2A Tudor	G9a block	HP1b binding inh	VDR inhibitor	BAZ2B block
N#Cc1ccsc1NC(=O)CCS(=O)(=O)c1ccccc1	u	-9%	45µM*	50%	17%	-4%
CSc1nc(NCC(C)C)c2c3c(sc2n1)CN(C)CC3	-13%	-20%	-39%[59 µM]	49%	-6%	1%
CN(C)c1ncc2nc(-c3ccccc3)c(=O)n(CCc3ccccc3)c2n1	x	x	8%[0.501 µM]	x	8%	x
CC1CCN(c2nnc(-n3cccc3CNc3cccc(F)c3)s2)CC1	x	-26%	-8%[59 µM]	16%	-6%	-2%[57.1 µM]
O=[N+]([O-])c1cc(C(F)(F)F)cc([N+](=O)[O-])c1NCCN1CCNCC1	-8%	-33%	11%[0.501 µM]	12%	-4%	-28%
COc1cc(C2c3cc4c(cc3OC(N3CCCCC3)C2C)OCO4)cc(OC)c1O (stereo unspecified)	0%	-14%	x	18%	-23%	x
O=C1C2C3CCCC3=C3CCCC3C2C(=O)N1c1ccccc1 (stereo unspecified)	-13%	15%	20µM*	20%	-10%	-6%
O=C(/C=C/c1ccccc1)c1ccc(O)cc1O	x	x	-24%[2.33 µM]	x	25µM*	x
c1cncc(CNc2ncncc2-c2cccnc2)c1	x	x	9%[0.501 µM]	x	-2%	x
O=S(=O)(Nc1nc2ccccc2nc1Nc1ccc2c(c1)OCCO2)c1cccs1	-20%	u	u	-12%	4%	50µM*
O=C(NCc1ccccc1)C12CC3CC(CC(C3)C1)C2	0%	-20%	32µM*	27%	-17%	u
Cc1[nH]n(-c2ccccc2)c(=O)c1/C=N/O	-18%	79µM*	x	8%	-23%	50µM*
CCOCCCNCC(=O)Nc1ccccc1N1CCOCC1	-5%	4µM*	11µM*	u	4%	35µM*
CCOC(=O)Cc1c(C)[nH]c(=S)[nH]c1=O	-10%	56µM*	-19%[59 µM]	20%	-7%	-13%
